Reference: PMC7862700, “An all-to-all approach to the identification of sequence-specific readers for epigenetic DNA modifications on cytosine”

Tests used:
Test in all cases: DAPPL (digital affinity profiling via proximity ligation, sequencing); 10 mM Tris-HCl pH 7.5, 50 mM NaCl, 1 mM DTT, 4% glycerol, room temperature, 30 min; GST-TFs on glutathione beads, 16-mer random dsDNA library, 0.1% formaldehyde crosslink after washing; high values mean tight binding
[1] = target: T1, FEV (Homo sapiens, UniProt Q99581 1-238); details: protein: recombinant; tags: N-terminal GST; dsDNA, one strand shown
T1 sequence: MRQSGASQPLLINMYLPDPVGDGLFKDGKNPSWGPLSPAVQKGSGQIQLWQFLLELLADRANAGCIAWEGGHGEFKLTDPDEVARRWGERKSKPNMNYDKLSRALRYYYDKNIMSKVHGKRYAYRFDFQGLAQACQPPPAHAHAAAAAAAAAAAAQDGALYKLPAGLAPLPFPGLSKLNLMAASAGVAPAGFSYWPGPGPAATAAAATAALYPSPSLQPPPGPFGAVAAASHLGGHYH
Procedure, shortened: (§1)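 Binding signal is each hexamer's read frequency for a factor divided by its frequency in the tag-only sample. The factors were GST-fused human transcription factors from yeast, captured on glutathione beads, DNA-barcoded and pooled with that sample. Pools were incubated with 200 nmole of a random double-stranded 16-mer DNA library in Tris/NaCl/DTT/glycerol buffer at room temperature for 30 min, then washed, crosslinked with 0.1% formaldehyde, proximity-ligated with BsaI/T4 ligase (1 h, 37 °C), PCR-amplified and sequenced on an Illumina NextSeq500.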

[2] = target: ETV5 (Homo sapiens, UniProt P41161 1-510); details: protein: recombinant; tags: N-terminal GST; dsDNA, one strand shown
Procedure, shortened: as §1

[3] = target: HSF1 (Homo sapiens, UniProt Q00613 1-529); details: protein: recombinant; tags: N-terminal GST; chain copies: 3; dsDNA, one strand shown
Procedure, shortened: as §1

[4] = target: ELF4 (Homo sapiens, UniProt Q99607 1-663); details: protein: recombinant; tags: N-terminal GST; dsDNA, one strand shown
Procedure, shortened: as §1

[5] = target: T2, ELK4 (Homo sapiens, UniProt P28324-2 1-405); details: protein: recombinant; tags: N-terminal GST; dsDNA, one strand shown
T2 sequence: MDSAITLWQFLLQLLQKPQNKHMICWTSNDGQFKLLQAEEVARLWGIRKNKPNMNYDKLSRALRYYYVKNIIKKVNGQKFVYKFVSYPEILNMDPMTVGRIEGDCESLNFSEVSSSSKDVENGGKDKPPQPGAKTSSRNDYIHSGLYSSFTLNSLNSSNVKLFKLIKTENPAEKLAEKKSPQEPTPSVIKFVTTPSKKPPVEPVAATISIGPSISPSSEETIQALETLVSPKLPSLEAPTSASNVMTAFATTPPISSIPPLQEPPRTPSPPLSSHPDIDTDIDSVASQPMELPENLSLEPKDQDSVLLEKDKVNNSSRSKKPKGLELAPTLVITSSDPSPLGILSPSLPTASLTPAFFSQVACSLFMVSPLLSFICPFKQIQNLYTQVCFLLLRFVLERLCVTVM
Procedure, shortened: as §1

[6] = target: T3, ETV2 (Homo sapiens, UniProt O00321 1-342); details: protein: recombinant; tags: N-terminal GST; dsDNA, one strand shown
T3 sequence: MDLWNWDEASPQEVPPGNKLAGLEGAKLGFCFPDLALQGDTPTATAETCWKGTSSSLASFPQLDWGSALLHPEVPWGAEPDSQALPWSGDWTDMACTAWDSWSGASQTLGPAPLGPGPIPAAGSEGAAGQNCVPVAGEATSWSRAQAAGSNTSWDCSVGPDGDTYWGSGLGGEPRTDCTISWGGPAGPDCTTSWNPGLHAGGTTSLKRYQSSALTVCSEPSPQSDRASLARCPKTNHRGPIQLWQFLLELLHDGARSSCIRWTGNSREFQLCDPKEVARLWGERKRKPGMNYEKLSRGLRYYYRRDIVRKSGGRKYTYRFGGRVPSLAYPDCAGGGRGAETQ
Procedure, shortened: as §1

[7] = target: T4, ELF3 (Homo sapiens, UniProt P78545 1-371); details: protein: recombinant; tags: N-terminal GST; dsDNA, one strand shown
T4 sequence: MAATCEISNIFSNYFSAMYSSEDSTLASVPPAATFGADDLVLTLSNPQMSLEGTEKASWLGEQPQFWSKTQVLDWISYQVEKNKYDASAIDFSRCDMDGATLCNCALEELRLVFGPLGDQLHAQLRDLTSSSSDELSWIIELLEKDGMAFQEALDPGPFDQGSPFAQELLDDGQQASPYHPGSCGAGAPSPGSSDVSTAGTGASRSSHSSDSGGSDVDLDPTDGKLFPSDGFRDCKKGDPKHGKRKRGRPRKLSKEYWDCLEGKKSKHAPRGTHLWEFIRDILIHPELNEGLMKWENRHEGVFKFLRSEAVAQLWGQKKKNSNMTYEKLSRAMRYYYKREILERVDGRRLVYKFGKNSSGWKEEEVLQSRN
Procedure, shortened: as §1

[8] = target: ETV1 (Homo sapiens, UniProt P50549 1-477); details: protein: recombinant; tags: N-terminal GST; dsDNA, one strand shown
Procedure, shortened: as §1

[9] = target: T5, ERF (Homo sapiens, UniProt P50548 1-548); details: protein: recombinant; tags: N-terminal GST; dsDNA, one strand shown
T5 sequence: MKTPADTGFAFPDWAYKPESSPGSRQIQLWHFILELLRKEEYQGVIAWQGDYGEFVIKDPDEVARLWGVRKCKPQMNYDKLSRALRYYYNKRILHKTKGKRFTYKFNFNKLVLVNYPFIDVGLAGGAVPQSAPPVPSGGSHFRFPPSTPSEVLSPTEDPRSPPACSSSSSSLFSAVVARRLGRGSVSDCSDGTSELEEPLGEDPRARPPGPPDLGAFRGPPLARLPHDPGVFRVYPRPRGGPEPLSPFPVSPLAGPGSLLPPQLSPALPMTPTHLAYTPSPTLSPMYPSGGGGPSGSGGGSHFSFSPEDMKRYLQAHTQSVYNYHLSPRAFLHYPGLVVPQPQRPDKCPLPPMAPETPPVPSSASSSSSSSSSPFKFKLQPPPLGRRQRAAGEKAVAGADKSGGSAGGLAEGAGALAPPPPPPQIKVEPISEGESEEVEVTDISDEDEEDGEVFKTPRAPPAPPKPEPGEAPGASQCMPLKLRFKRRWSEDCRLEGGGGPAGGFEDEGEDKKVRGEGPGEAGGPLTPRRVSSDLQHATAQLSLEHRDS
Procedure, shortened: as §1

[10] = target: T6, ETV3L (Homo sapiens, UniProt Q6ZN32 1-361); details: protein: recombinant; tags: N-terminal GST; dsDNA, one strand shown
T6 sequence: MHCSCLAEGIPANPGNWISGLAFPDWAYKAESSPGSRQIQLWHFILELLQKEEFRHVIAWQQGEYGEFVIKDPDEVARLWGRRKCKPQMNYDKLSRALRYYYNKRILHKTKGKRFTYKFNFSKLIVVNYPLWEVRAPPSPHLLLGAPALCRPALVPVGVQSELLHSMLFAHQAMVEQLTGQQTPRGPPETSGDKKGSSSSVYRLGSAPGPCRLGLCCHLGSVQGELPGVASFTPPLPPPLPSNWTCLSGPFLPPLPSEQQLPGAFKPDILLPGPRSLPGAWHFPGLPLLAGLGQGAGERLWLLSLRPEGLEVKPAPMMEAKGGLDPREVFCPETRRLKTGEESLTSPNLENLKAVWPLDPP
Procedure, shortened: as §1

[11] = target: T7, ETS2 (Homo sapiens, UniProt P15036 1-469); details: protein: recombinant; tags: N-terminal GST; dsDNA, one strand shown
T7 sequence: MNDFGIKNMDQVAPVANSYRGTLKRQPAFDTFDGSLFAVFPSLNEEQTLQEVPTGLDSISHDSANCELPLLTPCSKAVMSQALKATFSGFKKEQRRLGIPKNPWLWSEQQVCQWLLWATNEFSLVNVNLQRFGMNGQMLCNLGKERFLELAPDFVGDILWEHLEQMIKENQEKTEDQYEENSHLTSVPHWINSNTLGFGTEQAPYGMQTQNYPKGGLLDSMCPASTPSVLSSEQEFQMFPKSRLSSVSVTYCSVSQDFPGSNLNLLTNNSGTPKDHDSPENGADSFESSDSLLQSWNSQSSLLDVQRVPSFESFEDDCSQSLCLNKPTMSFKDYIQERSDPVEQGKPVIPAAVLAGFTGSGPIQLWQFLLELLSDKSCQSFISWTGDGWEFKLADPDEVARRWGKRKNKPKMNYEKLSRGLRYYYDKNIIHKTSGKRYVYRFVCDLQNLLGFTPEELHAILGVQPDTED
Procedure, shortened: as §1

[12] = target: T8, SPDEF (Homo sapiens, UniProt O95238 1-335); details: protein: recombinant; tags: N-terminal GST; dsDNA, one strand shown
T8 sequence: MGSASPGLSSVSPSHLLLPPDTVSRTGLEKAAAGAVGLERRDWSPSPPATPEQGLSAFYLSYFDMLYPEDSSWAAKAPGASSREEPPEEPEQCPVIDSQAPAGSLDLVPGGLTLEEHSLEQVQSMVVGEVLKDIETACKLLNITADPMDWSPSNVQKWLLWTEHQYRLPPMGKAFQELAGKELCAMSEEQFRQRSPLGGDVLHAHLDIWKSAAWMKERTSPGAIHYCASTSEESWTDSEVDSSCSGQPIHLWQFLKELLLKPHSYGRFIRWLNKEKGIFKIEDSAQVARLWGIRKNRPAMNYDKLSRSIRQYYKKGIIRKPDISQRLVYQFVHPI
Procedure, shortened: as §1

[13] = target: T9, ETV7 (Homo sapiens, UniProt Q9Y603 1-341); details: protein: recombinant; tags: N-terminal GST; dsDNA, one strand shown
T9 sequence: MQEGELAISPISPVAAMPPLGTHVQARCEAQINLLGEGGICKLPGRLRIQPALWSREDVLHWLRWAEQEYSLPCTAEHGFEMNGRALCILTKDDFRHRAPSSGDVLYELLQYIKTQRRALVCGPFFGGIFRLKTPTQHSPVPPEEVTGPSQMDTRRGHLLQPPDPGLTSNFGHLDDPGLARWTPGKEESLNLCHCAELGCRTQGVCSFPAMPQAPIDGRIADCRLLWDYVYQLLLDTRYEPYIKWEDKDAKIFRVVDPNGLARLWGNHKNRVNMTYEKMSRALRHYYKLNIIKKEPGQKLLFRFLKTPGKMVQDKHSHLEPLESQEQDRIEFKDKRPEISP
Procedure, shortened: as §1

[14] = target: T10, ELF5 (Homo sapiens, UniProt Q9UKW6-2 1-255); details: protein: recombinant; tags: N-terminal GST; dsDNA, one strand shown
T10 sequence: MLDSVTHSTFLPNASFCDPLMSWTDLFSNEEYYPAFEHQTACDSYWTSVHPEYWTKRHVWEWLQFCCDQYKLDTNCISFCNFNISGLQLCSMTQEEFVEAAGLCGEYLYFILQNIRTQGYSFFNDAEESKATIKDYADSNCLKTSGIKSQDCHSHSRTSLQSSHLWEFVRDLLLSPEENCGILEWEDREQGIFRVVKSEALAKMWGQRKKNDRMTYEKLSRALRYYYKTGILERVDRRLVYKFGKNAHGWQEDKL
Procedure, shortened: as §1

[15] = target: T11, ETV3 (Homo sapiens, UniProt P41162-2 1-143); details: protein: recombinant; tags: N-terminal GST; dsDNA, one strand shown
T11 sequence: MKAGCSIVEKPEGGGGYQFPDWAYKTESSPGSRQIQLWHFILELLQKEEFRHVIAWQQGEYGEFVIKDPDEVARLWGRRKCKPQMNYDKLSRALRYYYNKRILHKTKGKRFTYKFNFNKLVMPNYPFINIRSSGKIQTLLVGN
Procedure, shortened: as §1

[16] = target: ETV6 (Homo sapiens, UniProt P41212 1-452); details: protein: recombinant; tags: N-terminal GST; dsDNA, one strand shown
Procedure, shortened: as §1

Chain of HSF1 (Q00613 whole entry): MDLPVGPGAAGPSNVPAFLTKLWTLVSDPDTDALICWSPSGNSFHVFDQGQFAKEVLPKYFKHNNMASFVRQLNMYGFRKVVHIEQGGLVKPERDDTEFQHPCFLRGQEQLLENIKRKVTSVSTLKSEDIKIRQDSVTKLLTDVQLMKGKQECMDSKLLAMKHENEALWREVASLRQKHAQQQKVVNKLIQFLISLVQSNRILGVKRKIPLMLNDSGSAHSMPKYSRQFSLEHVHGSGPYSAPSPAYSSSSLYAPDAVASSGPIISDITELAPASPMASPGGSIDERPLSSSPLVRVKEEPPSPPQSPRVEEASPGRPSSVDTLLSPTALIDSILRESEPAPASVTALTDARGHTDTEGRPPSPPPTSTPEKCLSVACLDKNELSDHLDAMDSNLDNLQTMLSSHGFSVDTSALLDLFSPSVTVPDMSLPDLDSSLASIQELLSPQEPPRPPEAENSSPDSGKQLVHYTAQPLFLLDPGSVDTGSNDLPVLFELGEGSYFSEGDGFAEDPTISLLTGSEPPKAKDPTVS
Chain of ELF4 (Q99607 whole entry): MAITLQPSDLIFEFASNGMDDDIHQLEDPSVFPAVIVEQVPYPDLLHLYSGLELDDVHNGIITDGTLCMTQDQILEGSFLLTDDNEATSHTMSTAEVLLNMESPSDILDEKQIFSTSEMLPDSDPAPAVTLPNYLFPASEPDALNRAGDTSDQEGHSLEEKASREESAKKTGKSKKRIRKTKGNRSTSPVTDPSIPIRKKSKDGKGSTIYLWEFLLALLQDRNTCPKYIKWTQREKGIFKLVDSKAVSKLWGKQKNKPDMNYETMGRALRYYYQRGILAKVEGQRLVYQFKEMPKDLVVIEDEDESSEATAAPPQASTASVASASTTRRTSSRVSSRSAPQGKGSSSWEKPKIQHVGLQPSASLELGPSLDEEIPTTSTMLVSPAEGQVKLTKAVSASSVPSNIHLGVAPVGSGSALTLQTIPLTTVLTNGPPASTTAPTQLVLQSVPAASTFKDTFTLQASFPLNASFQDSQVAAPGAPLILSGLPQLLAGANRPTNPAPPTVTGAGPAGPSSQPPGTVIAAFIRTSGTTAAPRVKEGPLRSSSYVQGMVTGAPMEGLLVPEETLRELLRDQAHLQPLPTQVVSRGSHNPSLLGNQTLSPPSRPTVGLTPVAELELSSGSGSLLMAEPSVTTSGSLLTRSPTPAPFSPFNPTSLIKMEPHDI
Chain of ETV1 (P50549 whole entry): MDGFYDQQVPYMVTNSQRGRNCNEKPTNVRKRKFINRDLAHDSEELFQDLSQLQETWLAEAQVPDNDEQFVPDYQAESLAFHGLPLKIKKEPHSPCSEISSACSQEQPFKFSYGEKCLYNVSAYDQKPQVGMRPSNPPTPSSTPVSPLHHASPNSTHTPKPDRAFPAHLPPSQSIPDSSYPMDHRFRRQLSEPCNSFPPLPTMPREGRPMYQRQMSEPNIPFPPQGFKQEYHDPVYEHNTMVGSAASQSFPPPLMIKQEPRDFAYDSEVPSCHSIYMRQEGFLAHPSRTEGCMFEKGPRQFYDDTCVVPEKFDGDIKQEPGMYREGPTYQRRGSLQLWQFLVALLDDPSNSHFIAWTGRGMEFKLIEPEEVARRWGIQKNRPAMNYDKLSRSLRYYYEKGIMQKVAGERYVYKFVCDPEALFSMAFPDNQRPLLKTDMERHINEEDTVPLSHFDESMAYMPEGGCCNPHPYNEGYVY
Chain of ETV5 (P41161 whole entry): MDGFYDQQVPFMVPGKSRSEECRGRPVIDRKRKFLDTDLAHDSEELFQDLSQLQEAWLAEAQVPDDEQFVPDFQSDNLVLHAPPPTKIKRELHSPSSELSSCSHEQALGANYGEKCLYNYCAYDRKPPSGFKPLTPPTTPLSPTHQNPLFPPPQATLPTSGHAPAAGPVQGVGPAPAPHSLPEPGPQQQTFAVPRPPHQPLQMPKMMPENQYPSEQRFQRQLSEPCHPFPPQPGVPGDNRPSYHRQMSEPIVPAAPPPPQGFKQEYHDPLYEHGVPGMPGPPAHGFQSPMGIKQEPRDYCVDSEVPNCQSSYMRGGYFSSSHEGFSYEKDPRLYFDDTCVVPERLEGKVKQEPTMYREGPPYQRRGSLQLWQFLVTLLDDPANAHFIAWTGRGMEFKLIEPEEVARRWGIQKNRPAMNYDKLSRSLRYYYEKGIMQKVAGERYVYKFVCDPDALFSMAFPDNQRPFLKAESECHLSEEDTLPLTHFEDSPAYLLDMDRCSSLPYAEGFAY
Chain of ETV6 (P41212 whole entry): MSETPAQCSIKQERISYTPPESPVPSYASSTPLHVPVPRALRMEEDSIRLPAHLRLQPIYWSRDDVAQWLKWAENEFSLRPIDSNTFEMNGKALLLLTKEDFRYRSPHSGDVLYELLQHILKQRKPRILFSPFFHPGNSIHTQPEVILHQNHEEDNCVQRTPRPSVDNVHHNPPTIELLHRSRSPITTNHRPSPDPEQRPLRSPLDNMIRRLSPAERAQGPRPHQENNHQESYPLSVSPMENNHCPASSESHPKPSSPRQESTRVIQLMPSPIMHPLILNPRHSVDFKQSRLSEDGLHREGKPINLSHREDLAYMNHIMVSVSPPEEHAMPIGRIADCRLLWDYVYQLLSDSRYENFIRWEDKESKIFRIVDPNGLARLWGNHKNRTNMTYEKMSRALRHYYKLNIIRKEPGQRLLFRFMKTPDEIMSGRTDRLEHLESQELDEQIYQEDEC

In the case of TGACGA, the binding signal [1] was 1.05 fold enrichment (6-mer frequency, TF over GST control), the binding signal [2] was 1.13 fold enrichment (6-mer frequency, TF over GST control) and the binding signal [3] was 1.01 fold enrichment (6-mer frequency, TF over GST control). The binding signal [4] was 1.11 fold enrichment (6-mer frequency, TF over GST control), the binding signal [5] was 1.18 fold enrichment (6-mer frequency, TF over GST control) and the binding signal [6] was 1.15 fold enrichment (6-mer frequency, TF over GST control). For the same sequence, the binding signal [7] was 1.08 fold enrichment (6-mer frequency, TF over GST control), the binding signal [8] was 1.04 fold enrichment (6-mer frequency, TF over GST control) and the binding signal [9] was 1.14 fold enrichment (6-mer frequency, TF over GST control). For the same sequence, the binding signal [10] was 1.07 fold enrichment (6-mer frequency, TF over GST control), the binding signal [11] was 1.17 fold enrichment (6-mer frequency, TF over GST control) and the binding signal [12] was 1 fold enrichment (6-mer frequency, TF over GST control). The binding signal [13] was 1.11 fold enrichment (6-mer frequency, TF over GST control), the binding signal [14] was 1.04 fold enrichment (6-mer frequency, TF over GST control) and the binding signal [15] was 1.09 fold enrichment (6-mer frequency, TF over GST control). For the same sequence, the binding signal [16] was 1.16 fold enrichment (6-mer frequency, TF over GST control).
In the case of GAACCA, the binding signal [2] was 1.02 fold enrichment (6-mer frequency, TF over GST control), the binding signal [3] was 1.03 fold enrichment (6-mer frequency, TF over GST control) and the binding signal [4] was 1.02 fold enrichment (6-mer frequency, TF over GST control). The binding signal [5] was 1.06 fold enrichment (6-mer frequency, TF over GST control), the binding signal [6] was 1.02 fold enrichment (6-mer frequency, TF over GST control) and the binding signal [7] was 1.09 fold enrichment (6-mer frequency, TF over GST control). For the same sequence, the binding signal [8] was 1 fold enrichment (6-mer frequency, TF over GST control), the binding signal [10] was 1.01 fold enrichment (6-mer frequency, TF over GST control) and the binding signal [14] was 1.01 fold enrichment (6-mer frequency, TF over GST control).
